What was measured:
Experiment in all cases: log2 ratio of Biotin-Ahx-Ub-VS probe labelling (fragment/DMSO); higher = less target engagement (more negative = stronger competition), active = hit call of the paper (q ≤ 0.05, log2 ratio ≤ -1)
Settings in all cases: compound concentration: 200 uM; treatment time: 3 h
USP19 = target: T1, USP19 (UniProt O94966)
T1 sequence (whole entry): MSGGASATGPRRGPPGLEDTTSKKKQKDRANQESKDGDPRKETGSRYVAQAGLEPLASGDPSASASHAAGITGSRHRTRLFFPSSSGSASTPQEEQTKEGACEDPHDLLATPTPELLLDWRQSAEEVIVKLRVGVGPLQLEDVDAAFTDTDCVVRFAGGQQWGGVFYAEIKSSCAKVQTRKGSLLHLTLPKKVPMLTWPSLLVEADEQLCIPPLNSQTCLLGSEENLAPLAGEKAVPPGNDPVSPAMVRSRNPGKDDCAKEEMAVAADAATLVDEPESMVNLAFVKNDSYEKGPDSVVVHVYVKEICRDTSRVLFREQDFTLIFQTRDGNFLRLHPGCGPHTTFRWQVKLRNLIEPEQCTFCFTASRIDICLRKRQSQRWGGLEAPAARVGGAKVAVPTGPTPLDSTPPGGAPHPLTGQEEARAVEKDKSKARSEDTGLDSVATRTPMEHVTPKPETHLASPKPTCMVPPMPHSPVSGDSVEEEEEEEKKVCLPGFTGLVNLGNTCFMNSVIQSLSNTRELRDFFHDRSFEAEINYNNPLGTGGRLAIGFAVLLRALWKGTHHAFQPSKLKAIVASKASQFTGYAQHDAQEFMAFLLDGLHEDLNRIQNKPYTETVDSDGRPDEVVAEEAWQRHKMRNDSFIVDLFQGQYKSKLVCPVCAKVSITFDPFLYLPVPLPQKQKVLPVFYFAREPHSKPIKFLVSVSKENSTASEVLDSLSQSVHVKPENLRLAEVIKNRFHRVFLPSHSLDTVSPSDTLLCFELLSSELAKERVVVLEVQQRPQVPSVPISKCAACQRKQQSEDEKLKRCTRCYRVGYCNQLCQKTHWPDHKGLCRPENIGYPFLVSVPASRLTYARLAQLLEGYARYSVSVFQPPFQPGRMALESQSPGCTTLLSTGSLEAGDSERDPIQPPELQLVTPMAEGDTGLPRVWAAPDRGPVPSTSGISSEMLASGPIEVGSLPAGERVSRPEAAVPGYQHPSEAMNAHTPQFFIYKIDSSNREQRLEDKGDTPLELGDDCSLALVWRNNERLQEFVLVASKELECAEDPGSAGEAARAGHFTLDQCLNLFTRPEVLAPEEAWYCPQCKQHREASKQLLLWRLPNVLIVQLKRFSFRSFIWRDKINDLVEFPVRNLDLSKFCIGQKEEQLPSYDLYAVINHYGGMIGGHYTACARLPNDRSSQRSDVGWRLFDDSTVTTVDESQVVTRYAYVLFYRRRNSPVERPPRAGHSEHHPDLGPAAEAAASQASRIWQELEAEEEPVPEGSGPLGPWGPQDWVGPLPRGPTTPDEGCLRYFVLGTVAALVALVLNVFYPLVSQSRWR
Procedure, shortened: (§1)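 HEK293T lysate, 495 µg per sample in Tris/CHAPS/IGEPAL buffer with protease inhibitors, was treated in triplicate with fragment at 200 µM or vehicle for 3 h and then with Biotin-Ahx-Ub-VS at 0.5 µM final for 1 h. Labelled DUBs were NeutrAvidin-enriched, digested with LysC and trypsin, and run by diaPASEF LC-MS/MS. Spectronaut label-free quantities were global-median-normalised, and values are average log2 fragment/vehicle ratios by unpaired t-test on proteins with ≥2 unique peptides.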

USP24 = USP24 (UniProt Q9UPU5)
Procedure, shortened: as §1

USP25 = target: T2, USP25 (UniProt Q9UHP3)
T2 sequence (whole entry): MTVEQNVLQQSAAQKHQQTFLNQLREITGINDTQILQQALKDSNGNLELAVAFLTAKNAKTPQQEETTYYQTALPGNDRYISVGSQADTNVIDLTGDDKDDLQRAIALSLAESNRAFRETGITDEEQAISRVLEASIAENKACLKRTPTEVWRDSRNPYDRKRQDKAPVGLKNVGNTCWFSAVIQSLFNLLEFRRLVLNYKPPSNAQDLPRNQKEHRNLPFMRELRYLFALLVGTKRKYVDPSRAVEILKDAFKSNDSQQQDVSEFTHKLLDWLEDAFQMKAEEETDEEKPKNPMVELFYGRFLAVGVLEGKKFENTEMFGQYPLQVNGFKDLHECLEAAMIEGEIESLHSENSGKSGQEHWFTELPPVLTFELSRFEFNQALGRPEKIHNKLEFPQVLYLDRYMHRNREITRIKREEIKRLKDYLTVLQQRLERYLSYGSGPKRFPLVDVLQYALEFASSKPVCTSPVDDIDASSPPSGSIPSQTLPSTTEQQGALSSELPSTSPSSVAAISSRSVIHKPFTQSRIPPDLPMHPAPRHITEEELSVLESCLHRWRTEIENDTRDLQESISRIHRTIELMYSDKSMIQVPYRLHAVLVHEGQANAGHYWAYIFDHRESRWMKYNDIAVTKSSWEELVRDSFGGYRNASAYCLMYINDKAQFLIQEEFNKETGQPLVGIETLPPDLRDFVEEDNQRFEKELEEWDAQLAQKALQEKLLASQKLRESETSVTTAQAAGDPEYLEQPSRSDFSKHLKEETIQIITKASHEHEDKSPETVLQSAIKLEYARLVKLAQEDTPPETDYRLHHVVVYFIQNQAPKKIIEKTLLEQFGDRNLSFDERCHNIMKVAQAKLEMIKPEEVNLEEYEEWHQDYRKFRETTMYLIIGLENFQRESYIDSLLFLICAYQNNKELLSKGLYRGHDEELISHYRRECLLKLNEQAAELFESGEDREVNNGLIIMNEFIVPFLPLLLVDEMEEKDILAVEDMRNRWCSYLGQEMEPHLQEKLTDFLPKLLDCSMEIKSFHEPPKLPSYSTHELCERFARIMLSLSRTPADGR
Procedure, shortened: as §1

USP28 = target: T3, USP28 (UniProt Q96RU2)
T3 sequence (whole entry): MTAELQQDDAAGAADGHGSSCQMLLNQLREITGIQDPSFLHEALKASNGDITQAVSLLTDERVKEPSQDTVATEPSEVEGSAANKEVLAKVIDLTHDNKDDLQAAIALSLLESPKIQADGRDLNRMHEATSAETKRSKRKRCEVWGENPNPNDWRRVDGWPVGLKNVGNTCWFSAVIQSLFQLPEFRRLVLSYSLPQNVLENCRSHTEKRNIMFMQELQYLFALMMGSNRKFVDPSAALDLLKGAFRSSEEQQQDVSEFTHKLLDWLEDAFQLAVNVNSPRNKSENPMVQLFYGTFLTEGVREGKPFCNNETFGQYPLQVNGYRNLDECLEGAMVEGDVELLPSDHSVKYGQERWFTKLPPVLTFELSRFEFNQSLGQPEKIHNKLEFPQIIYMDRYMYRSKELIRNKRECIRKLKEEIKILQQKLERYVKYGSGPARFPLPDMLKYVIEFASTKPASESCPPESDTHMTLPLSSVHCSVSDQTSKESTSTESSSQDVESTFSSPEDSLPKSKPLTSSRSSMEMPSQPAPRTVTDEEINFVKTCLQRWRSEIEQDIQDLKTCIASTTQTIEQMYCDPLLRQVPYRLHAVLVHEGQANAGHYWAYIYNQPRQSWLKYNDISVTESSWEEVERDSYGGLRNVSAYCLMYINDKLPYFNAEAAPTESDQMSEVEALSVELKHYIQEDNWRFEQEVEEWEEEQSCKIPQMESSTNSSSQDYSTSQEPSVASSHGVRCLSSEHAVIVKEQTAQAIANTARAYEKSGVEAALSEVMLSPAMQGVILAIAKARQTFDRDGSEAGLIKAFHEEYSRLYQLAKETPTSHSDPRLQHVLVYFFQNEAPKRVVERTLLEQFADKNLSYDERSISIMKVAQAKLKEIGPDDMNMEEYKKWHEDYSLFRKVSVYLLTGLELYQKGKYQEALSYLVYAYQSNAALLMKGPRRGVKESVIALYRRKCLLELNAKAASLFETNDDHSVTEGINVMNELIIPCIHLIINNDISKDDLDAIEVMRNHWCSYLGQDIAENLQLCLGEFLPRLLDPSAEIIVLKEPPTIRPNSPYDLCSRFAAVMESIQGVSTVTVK
Procedure, shortened: as §1

Measured: log2 ratio of Biotin-Ahx-Ub-VS probe labelling

Chain of USP24 (Q9UPU5 whole entry): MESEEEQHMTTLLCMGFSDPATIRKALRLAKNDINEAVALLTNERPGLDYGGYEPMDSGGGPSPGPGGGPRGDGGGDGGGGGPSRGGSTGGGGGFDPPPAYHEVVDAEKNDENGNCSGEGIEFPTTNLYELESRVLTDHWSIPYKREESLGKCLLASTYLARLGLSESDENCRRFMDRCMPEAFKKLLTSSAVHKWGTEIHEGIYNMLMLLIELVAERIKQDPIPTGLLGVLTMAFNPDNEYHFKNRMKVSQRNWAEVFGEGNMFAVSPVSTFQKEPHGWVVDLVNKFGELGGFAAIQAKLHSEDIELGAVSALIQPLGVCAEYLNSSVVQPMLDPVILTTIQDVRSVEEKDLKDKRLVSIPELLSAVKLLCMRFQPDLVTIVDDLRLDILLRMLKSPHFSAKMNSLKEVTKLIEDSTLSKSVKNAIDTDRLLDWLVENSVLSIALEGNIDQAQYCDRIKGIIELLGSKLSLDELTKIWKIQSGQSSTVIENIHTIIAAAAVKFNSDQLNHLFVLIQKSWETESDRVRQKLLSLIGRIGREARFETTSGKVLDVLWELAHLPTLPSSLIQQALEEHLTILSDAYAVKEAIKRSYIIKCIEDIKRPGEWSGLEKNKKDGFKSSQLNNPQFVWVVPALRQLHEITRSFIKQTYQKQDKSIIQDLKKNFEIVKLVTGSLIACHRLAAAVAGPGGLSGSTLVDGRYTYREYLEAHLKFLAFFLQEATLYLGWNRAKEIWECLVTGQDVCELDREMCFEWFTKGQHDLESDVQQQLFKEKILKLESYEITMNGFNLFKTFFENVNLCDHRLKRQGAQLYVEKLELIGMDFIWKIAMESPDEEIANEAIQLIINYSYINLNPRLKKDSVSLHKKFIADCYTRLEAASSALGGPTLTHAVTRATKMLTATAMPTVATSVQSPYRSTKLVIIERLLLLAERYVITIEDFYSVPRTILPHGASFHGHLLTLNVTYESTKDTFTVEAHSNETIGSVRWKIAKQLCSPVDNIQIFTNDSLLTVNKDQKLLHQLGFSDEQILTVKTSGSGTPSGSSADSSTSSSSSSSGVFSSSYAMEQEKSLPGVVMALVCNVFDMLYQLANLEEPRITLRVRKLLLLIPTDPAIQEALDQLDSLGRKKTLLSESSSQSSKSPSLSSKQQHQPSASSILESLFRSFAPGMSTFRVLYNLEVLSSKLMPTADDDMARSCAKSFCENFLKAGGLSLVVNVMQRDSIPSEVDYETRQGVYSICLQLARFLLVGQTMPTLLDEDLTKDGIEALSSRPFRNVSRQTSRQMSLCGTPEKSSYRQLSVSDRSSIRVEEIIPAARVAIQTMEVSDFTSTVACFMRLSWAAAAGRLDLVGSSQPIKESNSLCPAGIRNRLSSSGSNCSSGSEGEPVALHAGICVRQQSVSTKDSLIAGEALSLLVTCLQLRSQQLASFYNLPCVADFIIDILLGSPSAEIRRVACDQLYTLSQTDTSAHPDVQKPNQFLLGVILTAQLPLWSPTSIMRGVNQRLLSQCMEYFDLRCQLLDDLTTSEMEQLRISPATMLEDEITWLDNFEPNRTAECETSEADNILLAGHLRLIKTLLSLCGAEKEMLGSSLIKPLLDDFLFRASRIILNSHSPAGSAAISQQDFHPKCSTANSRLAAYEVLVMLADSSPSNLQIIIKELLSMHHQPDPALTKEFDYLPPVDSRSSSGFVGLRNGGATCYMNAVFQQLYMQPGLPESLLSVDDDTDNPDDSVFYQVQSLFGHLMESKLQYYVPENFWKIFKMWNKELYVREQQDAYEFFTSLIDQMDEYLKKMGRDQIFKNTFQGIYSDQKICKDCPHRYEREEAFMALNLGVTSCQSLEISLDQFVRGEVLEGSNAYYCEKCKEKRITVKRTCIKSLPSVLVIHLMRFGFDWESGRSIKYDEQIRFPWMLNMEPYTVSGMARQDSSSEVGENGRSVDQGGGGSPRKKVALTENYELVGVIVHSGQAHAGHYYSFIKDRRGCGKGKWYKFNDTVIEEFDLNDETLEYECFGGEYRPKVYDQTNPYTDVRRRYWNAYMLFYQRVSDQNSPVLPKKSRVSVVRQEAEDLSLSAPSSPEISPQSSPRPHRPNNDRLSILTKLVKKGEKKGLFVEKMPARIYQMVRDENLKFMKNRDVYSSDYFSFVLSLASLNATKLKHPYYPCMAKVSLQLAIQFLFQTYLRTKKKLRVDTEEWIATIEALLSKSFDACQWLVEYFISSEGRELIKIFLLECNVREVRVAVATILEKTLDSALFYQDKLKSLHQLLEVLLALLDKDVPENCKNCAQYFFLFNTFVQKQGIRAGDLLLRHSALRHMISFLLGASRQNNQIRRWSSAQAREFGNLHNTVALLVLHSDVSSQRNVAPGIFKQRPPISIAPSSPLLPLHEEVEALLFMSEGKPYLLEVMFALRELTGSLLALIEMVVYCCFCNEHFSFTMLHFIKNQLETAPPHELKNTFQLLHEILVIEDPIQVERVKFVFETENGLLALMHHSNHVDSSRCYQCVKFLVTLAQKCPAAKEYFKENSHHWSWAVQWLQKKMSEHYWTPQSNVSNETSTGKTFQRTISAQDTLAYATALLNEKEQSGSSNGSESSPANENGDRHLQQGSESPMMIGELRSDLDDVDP

O=C(CCl)NC(Cn1ccccc1=O)c1ccccc1 (centres undefined)
inactive: USP19 -0.14 | USP24 -0.0705 | USP25 -0.417 | USP28 -0.211

— the supplement of paper PMC11732987, “Enantioselective OTUD7B fragment discovery through chemoproteomics screening and high-throughput optimisation” (Communications Chemistry, 2025)
